Source: PubChem BioAssay
TMEM16A inh: TMEM16A chloride channel inhibitors, primary screen, cell-based, HTS; HEK293 TMEM16A/YFP iodide influx fluorescence, ionomycin; normalized B-score (activity score, 25-100; higher = stronger inhibition) at 10 µM; hit rate 1.2% among 310,000;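 active = ratio plate-corrected score three or more library SD toward inhibition, starting fluorescence score within five deviations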;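 also: score derived from kinetic fluorescence span divided by baseline fluorescence per well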
PP5 primary: PP5 phosphatase inhibitors, primary screen, biochemical, fluorescence | Serine/threonine-protein phosphatase 5 (Homo sapiens), P53041 | purified PP5c, OMFP substrate fluorescence | inhibition, % at 6.7 µM | hit rate 0.18% among 320,000;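 active = inhibition above the campaign's mean inhibition across all tested compounds plus 3 SD, cut at about 9.5% in these data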;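 also: 0% = DMSO only and 100% = 100 µM cantharidin control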
Target sequence (P53041 whole entry, looked up): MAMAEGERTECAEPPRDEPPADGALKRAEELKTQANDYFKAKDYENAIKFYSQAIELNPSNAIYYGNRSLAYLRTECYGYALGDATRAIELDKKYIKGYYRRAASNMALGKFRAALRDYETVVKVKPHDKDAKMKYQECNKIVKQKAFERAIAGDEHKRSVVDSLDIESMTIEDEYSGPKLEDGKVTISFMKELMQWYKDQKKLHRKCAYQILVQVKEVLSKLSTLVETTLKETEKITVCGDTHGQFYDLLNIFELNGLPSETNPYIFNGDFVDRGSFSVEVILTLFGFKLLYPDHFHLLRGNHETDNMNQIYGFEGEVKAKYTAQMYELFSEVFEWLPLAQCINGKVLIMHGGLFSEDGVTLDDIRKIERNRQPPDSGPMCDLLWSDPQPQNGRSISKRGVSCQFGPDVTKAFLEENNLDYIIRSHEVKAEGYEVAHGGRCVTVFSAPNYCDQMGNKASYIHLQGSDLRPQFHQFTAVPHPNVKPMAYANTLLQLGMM
ANO1 activ: TMEM16A chloride channel activators or potentiators, primary screen, cell-based, HTS | Anoctamin-1 (Mus musculus), Q8BHY3 | HEK293 TMEM16A/YFP-H148Q/I152L, iodide quench fluorescence; stronger effect = lower value | B-score at 10 µM | hit rate 0.3% among 340,000 | AID 623877, 2012;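 active = fluorescence-ratio B-score plate-corrected deviation score at least 3 library SD below zero, with starting fluorescence score within 5 deviations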;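 also: channel opened by trigger with iodide after compound preincubation; score built on the fluorescence ratio of max minus min over baseline; more negative score means more quench and so TMEM16A activation or potentiation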
PREPL inhibitor: PREPL enzyme inhibitors, primary screen, biochemical, fluorescence polarization | Prolyl endopeptidase-like (Homo sapiens), Q4J6C6 | recombinant PREPL, fluorescence polarization activity-based probe | inhibition, % at 5.96 µM | hit rate 0.68% among 320,000;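 also: 0% = enzyme with DMSO and 100% = wells lacking enzyme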
DNA FID counter: compounds displacing fluorescent DNA intercalator, primary screen, artefact control for HCV NS3 helicase inhibitor project, biochemical, FID fluorescence | DNA fluorescent intercalator displacement | inhibition, % at 7.9 µM | hit rate 0.17% among 290,000 | AID 1845, 2009; in the data active = inhibition above about 37%;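 also: 0% = vehicle and 100% = reference compound; higher means more ethidium bromide displaced from hairpin DNA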
PP1 inh: PP1-alpha phosphatase inhibitors, primary screen, counter-screen for PP5 inhibitor project, biochemical, fluorescence, OMFP substrate, single point. Serine/threonine-protein phosphatase PP1-alpha catalytic subunit (Homo sapiens), P62136. purified PP1alpha. inhibition, % at 6.7 µM. hit rate 0.9% among 320,000. AID 2235, 2010;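 active = inhibition above the mean inhibition of all tested compounds plus 3 SD, computed separately for each screening campaign, cut at about 15% in these data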
PREPL confirm: human PREPL enzyme inhibitors, confirmation, biochemical, fluorescence polarization; shares compounds with PREPL inhibitor; recombinant PREPL, fluorescence polarization activity probe; inhibition, % at 5.96 µM; hit rate 67% among 2,000;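 also: 0% = protein with DMSO and 100% = wells lacking protein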
The depositor's hits bear a star. Shown are actives, neighbours in structure and some others; about 2.7% of the full set was active somewhere. Rule as the data show it, unless noted: active = inhibition above about 43%; inactive = the rest.

Screening C=CCOC(=O)C1=C[C@H](c2cn(C(C)=O)c3ccccc23)C[C@H](OCc2ccc(CO)cc2)O1 returned TMEM16A inh inactive, PP5 primary 3, ANO1 activ inactive, PREPL inhibitor 28, DNA FID counter -34 and PP1 inh 2.
Screening Cc1cccc(NC(=O)CN2CCN(C(=O)CN3C(=O)NC4(CCCCC4C)C3=O)CC2)c1C (stereo not drawn) returned ANO1 activ inactive.
Oc1sc(C=Nc2ccc(F)cc2)c2ccccc12 was read as TMEM16A inh inactive, PP5 primary 1, ANO1 activ inactive, PREPL inhibitor 51*, DNA FID counter 0, PP1 inh -2 and PREPL confirm 51*.
`COc1ccc(/C=C2\CN(Cc3ccccc3)C/C(=C\c3ccc(OC)cc3)C2=O)cc1` gave TMEM16A inh inactive, PP5 primary -3, ANO1 activ inactive, PREPL inhibitor 2, DNA FID counter -9 and PP1 inh -4.
Screening CCN1CCCC1CNc1ccc(S(C)(=O)=O)cc1[N+](=O)[O-] (stereo not drawn) returned TMEM16A inh inactive, PP5 primary -2, ANO1 activ inactive, PREPL inhibitor -2, DNA FID counter 1 and PP1 inh -1.
For CCCCOc1ccc(C(=O)Nc2ccc(N3CCN(C(=O)C(C)C)CC3)cc2)cc1 the results were TMEM16A inh inactive, PP5 primary 1, ANO1 activ inactive, PREPL inhibitor 8, DNA FID counter -14 and PP1 inh 3.
O=C(C[C@H]1C/C=C\C[C@@H](Cc2ccc(F)cc2)C(=O)OC[C@H]2CCCN2C1=O)NCCO was read as ANO1 activ inactive, PREPL inhibitor 47* and PREPL confirm 48*.
Screening CC(C)[C@H](CN1CCC[C@H]1CN1C(N)=NC[C@@H]1Cc1ccccc1)N1C[C@@H](Cc2ccccc2)N(CCc2ccc(Cl)c(Cl)c2)C1=N returned ANO1 activ inactive, PREPL inhibitor 53* and PREPL confirm 53*.
For C[C@@H]1O[C@@H](Oc2c(-c3cc(O)c(O)c(O)c3)oc3cc(O)cc(O)c3c2=O)[C@H](O)[C@H](O)[C@H]1O the results were TMEM16A inh inactive, PP5 primary 2, ANO1 activ inactive, PREPL inhibitor 48*, DNA FID counter 0, PP1 inh 4 and PREPL confirm 20.
For Cc1ccc(S(=O)(=O)Nc2ccc3c(c2)CC(=O)N([C@H](C)CO)C[C@H](C)[C@H](CN(C)Cc2ccc4c(c2)OCO4)O3)cc1 the results were ANO1 activ inactive, PREPL inhibitor 51* and PREPL confirm 53*.
`CCNS(=O)(=O)c1ccc(CCC(=O)N2CCN(Cc3ccccc3)CC2)cc1` gave TMEM16A inh inactive, PP5 primary 0, ANO1 activ inactive, PREPL inhibitor 3, DNA FID counter -6 and PP1 inh -9.
For Nc1c(N2CCN(c3ccccc3)CC2)c2ccccc2oc1=O the results were TMEM16A inh inactive, PP5 primary 1, ANO1 activ inactive, PREPL inhibitor 51*, DNA FID counter -2, PP1 inh 2 and PREPL confirm 42.
For COC(=O)N1C/C=C\C(c2ccc(OC)cc2)N(Cc2ccc(F)cc2)C(=O)C1 (stereo not drawn) the results were TMEM16A inh inactive, PP5 primary -1, ANO1 activ inactive, PREPL inhibitor 1 and PP1 inh 2.
Cc1cc(N/N=C/c2ccc(O)cc2)c2cccc(C)c2n1 was read as TMEM16A inh inactive, PP5 primary 4, ANO1 activ inactive, PREPL inhibitor 59*, DNA FID counter 25, PP1 inh 4 and PREPL confirm 56*.
Screening COc1ccc(N2CCN(C(=O)c3cn(C4CCCC4)c(=O)c4c3c3ccccc3n4C)CC2)cc1 returned TMEM16A inh inactive, PP5 primary 2, ANO1 activ inactive, PREPL inhibitor 62*, DNA FID counter -35, PP1 inh -2 and PREPL confirm 61*.
For O=C(C1=C[C@@H](c2ccc(Br)cc2)C[C@@H](OCc2ccc(CO)cc2)O1)N1CCN(Cc2ccccc2)CC1 the results were TMEM16A inh inactive, PP5 primary 0, ANO1 activ inactive, PREPL inhibitor 66*, DNA FID counter -20, PP1 inh 3 and PREPL confirm 53*.
For CCN1/C(=C/c2cccc[n+]2C)Sc2ccc(OC)cc21 the results were TMEM16A inh inactive, PP5 primary 1, ANO1 activ inactive, PREPL inhibitor 48*, DNA FID counter -2, PP1 inh -1 and PREPL confirm 46*.
For Cn1nc(-c2ccc(Cl)cc2)nc2c(=O)n(C)c(=O)nc1-2 the results were TMEM16A inh inactive, PP5 primary 12*, PREPL inhibitor 44*, DNA FID counter 1, PP1 inh 37* and PREPL confirm 60*.
O=C(C1=C[C@@H](c2ccc(C(F)(F)F)cc2)C[C@@H](OCCCCO)O1)N1CCN(Cc2ccccc2)CC1 was read as TMEM16A inh inactive, PP5 primary 3, ANO1 activ inactive, PREPL inhibitor 66*, DNA FID counter -30, PP1 inh 1 and PREPL confirm 56*.
Screening COc1ccc(N(C(C)=O)c2nc3ccccc3[nH]2)cc1 returned TMEM16A inh inactive, PP5 primary 7, ANO1 activ inactive, PREPL inhibitor -3, DNA FID counter -5 and PP1 inh 0.
For O=C(CSc1cccc(C(F)(F)F)c1)Nc1ccc(N2CCOCC2)cc1 the results were ANO1 activ inactive, PREPL inhibitor 47* and PREPL confirm 55*.
Screening CCC[C@@H](CN1CCC[C@H]1CN1C(N)=NC[C@H]1CC(C)C)N1C[C@@H]([C@H](C)CC)N(CCc2ccc(Cl)c(Cl)c2)C1=N returned PREPL inhibitor 52* and PREPL confirm 40.
For COc1cc(/C=C2/C(=N)N3C(=NC2=O)SN=C3S(C)(=O)=O)ccc1OC(=O)c1ccco1 the results were TMEM16A inh inactive, PP5 primary 3, ANO1 activ inactive, PREPL inhibitor 62*, DNA FID counter -10, PP1 inh -3 and PREPL confirm 80*.
For COC(=O)C1=C(NC(=O)COc2ccc3ccccc3c2)CCS1 the results were TMEM16A inh inactive, PP5 primary -1, ANO1 activ inactive, PREPL inhibitor 58*, DNA FID counter -3, PP1 inh 2 and PREPL confirm 41.
